Bioassay records (PubChem BioAssay)
Shown are actives, neighbours in structure and some others; about 4% of the full set was active somewhere.
CF NFkB block = inhibitors of cystic fibrosis induced NF-kB; KKLEB NF-kB-GFP reporter, PAF-induced, GFP fluorescence overnight; inhibition, % at 5 µM; 360,000 tested, 0.86% active; AID 588850;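 active means at least 50% inhibition at 5 µM, scaled per plate between neutral and stimulator controls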;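 further: PAF is a Pseudomonas aeruginosa culture filtrate used as stimulus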
KKLEB cytotox = reduces viability of KKLEB cystic fibrosis airway cells; 360,000 tested, 0.36% active; KKLEB CF airway cells viability, ATPlite luminescence, overnight; stronger effect = lower value; cells stimulated with P. aeruginosa culture filtrate; AID 602141; activity change (cytotoxicity), % at 5 µM;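 active means corrected activity change at or below -50% at 5 µM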
TWEAK-Fn14 inh = blocks TWEAK-Fn14 interaction in a reporter cell assay; inhibition, % at 10 µM; TWEAK-stimulated Fn14 reporter cells, luciferase luminescence, 8 h; 360,000 tested, 2% active; in the data active means inhibition above about 50%
TROY signal inh = inhibitors of TROY-dependent NF-kB signaling | 360,000 tested, 0.98% active | inhibition, % at 10 µM | Q293 LMP1-TROYcd NF-kB luciferase reporter, 4 h;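 active means compounds whose plate-normalised and pattern-corrected inhibition of the luciferase reporter signal at the single screening dose is 50% or more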
Peg3 promoter = Peg3 promoter activity inhibition. HeLa PEG-Prom luciferase reporter, luminescence, overnight. inhibition, % at 20 µM. 360,000 tested, 1.7% active. AID 588405;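 active means inhibition of at least 50% at 20 µM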
HIF-2a inh = blocks HIF-2a reporter activity. 786-0 RCC cells HIF-2a reporter, luciferase luminescence, overnight. 360,000 tested, 0.72% active. AID 624352. inhibition, % at 18.8 µM;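 active means inhibition of the luminescence signal of 40% or more relative to plate controls, in a single-dose primary screen at 18.75 µM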
Of the large screens only hits and unclear results are named; the others gave an inactive call.

CCS(=O)(=O)N1CCC(NC(=O)C(Cc2cccc(OC)c2OC)NC(C)=O)CC1 (stereo not drawn)	TWEAK-Fn14 inh 85.0
Cc1cnc(C)c(Nc2nc(C(N)Cc3ccc(C(F)(F)F)cc3)cs2)n1 (stereo not drawn)	Peg3 promoter 108
COCCNC(=O)c1cccc(Nc2nc(-c3ccccc3)c3cc(Cl)ccc3n2)c1	TWEAK-Fn14 inh 63, Peg3 promoter 53
CCOc1ccc(N(CC(=O)NC2CCCC2)S(=O)(=O)c2c(C)[nH]c(=O)[nH]c2=O)cc1	Peg3 promoter 72.3
Cc1ccc(S(=O)(=O)N2CCOCC2)cc1C(=O)NC(C)CCc1ccccc1 (stereo not drawn)	none
CC1CCCC(NC(=O)COC(=O)CN2C(=O)C3CCCCC3C2=O)C1C (stereo not drawn)	TWEAK-Fn14 inh 50
CC(=O)c1ccc(NC(=O)CSc2nc(C3CC3)nc3ccccc23)cc1	none
CCCCn1c(N)c(N(CCOC)C(=O)c2ccc(Cl)c(S(=O)(=O)N3CCCCC3)c2)c(=O)[nH]c1=O	none
COCCN1Cc2cccc(C(=O)Nc3ccc(C)cc3)c2C1=O	none
O=C(NCc1ccccc1Cl)[C@@H]1CCCN1S(=O)(=O)c1ccc(Cl)cc1	none
O=C(c1ccc(S(=O)(=O)c2ccccc2Cl)c([N+](=O)[O-])c1)N1CCN(Cc2ccccc2)CC1	TWEAK-Fn14 inh 73.8
O=C(CN1C(=O)C2CC=CCC2C1=O)Nc1ccc(S(=O)(=O)N2CCOCC2)cc1 (stereo not drawn)	none
C=CCSC1=NC(=O)/C(=C/c2cccs2)S1	Peg3 promoter 53.2
COc1ncnc2c1ncn2CCCN(CCCc1ccccc1)CCCn1cnc2c(OC)ncnc21	none
Cc1nn(C)cc1C(=O)Nc1cc(Oc2ccc(Cl)cc2)cc([N+](=O)[O-])c1	none
CCc1nc2ccc(C(=O)Nc3ccc(OC)c(OC)c3)cn2c1N(C)C(=O)Cc1ccccc1	none
Cn1cc(C(=O)CCl)c2ccccc21	CF NFkB block 54.3, Peg3 promoter 50.0
Cc1cccc(C(=O)OCC(=O)c2ccc3c(c2)OCCO3)c1O	TROY signal inh 54
COc1ccc(CCNC(=O)c2cc3cc(F)ccc3nc2C)cc1OC	TWEAK-Fn14 inh 51
CN1CCN(C(=O)c2cc([N+](=O)[O-])cc([N+](=O)[O-])c2)CC1	TWEAK-Fn14 inh 80
COc1cc(CN2C[C@@H](CO)O[C@@H](n3cnc4c(NCc5ccco5)ncnc43)C2)cc(OC)c1OC	none
Cc1cccc(-c2ccc3[nH]c4c(c3c2)CCN2C[C@@H]([C@H](C)O)[C@@H](N(C)C(=O)Nc3ccc(F)cc3)C[C@@H]42)c1	Peg3 promoter 100.4
COC(=O)c1ccc(CNC(=O)c2ccc3c(c2)OCCO3)cc1	TWEAK-Fn14 inh 79
c1ccc2c(c1)oc1c(N3CCOCC3)ncnc12	none
CC(=O)Nc1ccc(NC(=O)CSc2nc(C)nc3sc(C)c(C)c23)cc1	none
N/C(=N\c1nc2ccccc2o1)NC(=O)c1ccccc1	none
Cn1ccc(C(=O)Nc2ccc3c(c2)OCCO3)n1	none
Cc1c(NC(=O)c2ccc([N+](=O)[O-])o2)cccc1-c1nc2ncccc2o1	CF NFkB block 96, Peg3 promoter 83
Cc1ccc(C)c(OCCn2ccnc2)c1	none
C=C(C)CN(CC)C(=O)Cn1cnc2c(oc3ccccc32)c1=O	TROY signal inh 54
COC(=O)C[C@@H]1CC[C@@H](NS(=O)(=O)c2cccc(OC)c2)[C@@H](CO)O1	none (no result: CF NFkB block, KKLEB cytotox, TWEAK-Fn14 inh, TROY signal inh, Peg3 promoter)
OCCNCc1cc(Br)ccc1OCc1ccc(Cl)cc1	none
COc1ccccc1NC(=S)N1CCCc2ccccc21	TWEAK-Fn14 inh 66, TROY signal inh 54
COc1ccc(-n2c(Cc3cccn3C)nnc2SCC(=O)Nc2cccc(OC)c2)cc1	none
CC1(C)Cc2c(c(=S)nc(-c3ccccc3)n2CCOCCO)CO1	TWEAK-Fn14 inh 54.7 (no result: TROY signal inh)
COc1ccc(C(=O)Nc2ccc(S(=O)(=O)N3CCc4ccccc43)cc2)cc1	TWEAK-Fn14 inh 80
Cn1c(=O)n(CCc2ccccc2)c(=O)c2c1nc1n2CCCN1Cc1ccccc1	TWEAK-Fn14 inh 52
CC(NC(=O)c1cccc(Cl)c1)C1CC2CCC1C2 (stereo not drawn)	none
CC(=O)OCC(O)C1(O)CCC2C3CCC4=CC(=O)CCC4(C)C3C(O)CC21C (stereo not drawn)	none
COc1ccc(NC(=O)C(c2ccc(C(F)(F)F)cc2)n2c(=O)c(-c3cc4ccccc4[nH]3)nc3ccccc32)cc1 (stereo not drawn)	none (no result: CF NFkB block, KKLEB cytotox, TWEAK-Fn14 inh, TROY signal inh, Peg3 promoter)
CC(=O)N1CCCc2cc(S(=O)(=O)N3CCCC(C)C3)ccc21 (stereo not drawn)	none
C/C(=N\NC(=S)NC1CCCCC1)c1ccc(Cl)c(Cl)c1	TWEAK-Fn14 inh 62
Cc1ccc(S(=O)(=O)/N=C2\C=C(Nc3ccc(O)cc3)C(=O)c3ccccc32)cc1	CF NFkB block 83, KKLEB cytotox -80, TWEAK-Fn14 inh 101, Peg3 promoter 105, HIF-2a inh 70
CCN1/C(=C\c2ccc3cc(C)ccc3[n+]2CC)Sc2cc(C)c(C)cc21	TWEAK-Fn14 inh 64
Cc1cccc(C)c1NC(=O)C1c2ccccc2OCC(=O)N1C1CC1 (stereo not drawn)	none (no result: CF NFkB block, KKLEB cytotox, Peg3 promoter)
O=C(NC(NC(=S)Nc1cccc(Cl)c1)C(Cl)(Cl)Cl)OCc1ccccc1 (stereo not drawn)	TWEAK-Fn14 inh 54, TROY signal inh 58, Peg3 promoter 53
CC(=O)c1c(C)[nH]c(C(=O)OCC(=O)Nc2ccc(C)cc2[N+](=O)[O-])c1C	TWEAK-Fn14 inh 63
COc1ccc(OC)c(CC(NC(C)=O)C(=O)NC2CCN(S(=O)(=O)c3ccc(NC(C)=O)cc3)CC2)c1 (stereo not drawn)	none
COc1ccccc1NS(=O)(=O)c1cccc(NC(=O)c2ccc3ccccc3n2)c1	TWEAK-Fn14 inh 69
COc1ccccc1-c1cc2nc(-c3ccccc3)cc(N3CCN(C(=O)c4ccoc4)CC3)n2n1	Peg3 promoter 81
COCc1cc(=O)n2[nH]cc(-c3ccccc3)c2n1	none
Cc1c(-c2ccc(OCCN3CCOCC3)cc2)c(=O)oc2ccc3ccccc3c12	none
CC/C=C\[C@H](O)[C@H](O)C1=C(C)C(=O)[C@]2(O1)C(=O)N[C@@](OC)(C(=O)c1ccccc1)C2O (stereo partly drawn)	TWEAK-Fn14 inh 69
